# In the library only some 1.1% were active in any assay of this set; here they are far more common.
# HUVEC tox TNFa = toxic to HUVEC cells under TNF alpha stimulation. HUVEC TNFalpha-stimulated, Hoechst cell count, imaging. hit rate 0.17% among 93,000. AID 848. cell count reduction, % at 2 µM;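 active = cell count reduction exceeding the screen mean by over 5 SD, scaled to untreated wells per plate, cut at about 78% in these data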;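 also: cells counted after 24 h of TNF alpha exposure following the 1 h pretreatment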
# E-sel TNF inh = blocks E-selectin expression induced by TNF alpha | inhibition, % at 2 µM | AID 1246 | HUVEC TNFa-induced E-selectin immunofluorescence, high content | hit rate 0.71% among 120,000;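 active = inhibition above the batch mean plus 3 SD, and confirmed as a hit on visual image review, cut at about 43% in these data; inconclusive = passes the inhibition cutoff but fails visual image review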;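 also: 0% = TNF-stimulated DMSO wells and 100% = unstimulated control wells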
# VCAM1 TNFa inh = reduces TNF alpha induced VCAM1 expression in HUVEC. HUVEC TNFa-induced VCAM-1 immunofluorescence, high-content imaging. inhibition, % at 2 µM. AID 802. hit rate 0.48% among 95,000;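 active = inhibition above the batch mean plus 3 SD, with images confirmed as a hit by eye, cut at about 37% in these data; inconclusive = inhibition above that limit but hit not confirmed in images; inactive = inhibition not above that limit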;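 also: 0% = TNF-stimulated DMSO wells and 100% = unstimulated control wells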
# cytoskel mod = alters cytoskeleton assembly in HUVEC cells; HUVEC TNFa F-actin phalloidin imaging, high content; hit rate 0.18% among 91,000; AID 836; inhibition, % at 2 µM;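 active = inhibition above the batch mean plus 3 SD and confirmed as a hit by visual image inspection, cut at about 30% in these data, passing the limit was not always enough; inconclusive = above the inhibition threshold but rejected on visual inspection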
# * hit, by the source's call; ? = inconclusive; · = no result given.
SMILES,HUVEC tox TNFa,E-sel TNF inh,VCAM1 TNFa inh,cytoskel mod
Cn1cc(Cl)c(C(=O)NNC(=S)NCc2ccco2)n1,·,73*,·,·
N#C/C(=C\c1ccncc1)c1nc2ccccc2c(=O)[nH]1,·,16,·,·
CCC(=O)NCCCc1nc2ccccc2n1Cc1ccccc1F,·,-31,·,·
COCCNC(=O)CN(CC1CCCO1)C(=O)CCC(=O)Nc1ccccn1 (stereo unspecified),9,-2,-16,-24
COc1nc(N)c(S(=O)(=O)c2ccc(C)cc2)cc1C#N,-2,17,-2,-44
O=C(N/N=C\C=C\c1ccc2c(c1)OCO2)C1COc2ccccc2O1 (stereo unspecified),·,-11,·,·
CSc1nc2nccc(-c3ccc(-c4ccccc4)cc3)n2n1,-9,10,2,-1
Cc1ccc(Nc2nc(CSc3nnnn3C)cs2)cc1,-25,15,96*,23
COc1ccc(-n2c(COc3ccccc3)nnc2SCC(N)=O)cc1,16,81*,10,5
O=S(=O)(Nc1ccc2c3c(cccc13)CC2)c1ccc(F)cc1,10,-43,-3,-20
COC(=O)C1=NN(c2cccc(C)c2)C2C(=O)N(c3ccccc3OC)C(=O)C12 (stereo unspecified),·,73*,·,·
Cc1nn(C2CCCO2)c(=O)nc1N (stereo unspecified),·,-14,·,·
Cc1cccc(NC(=S)Nc2ccccn2)c1C,·,62*,·,·
Cn1nnnc1SCC(=O)Nc1cc(C(C)(C)C)nn1-c1ccccc1,-4,·,12,-63
COc1ccc(CCNC(=O)CSc2ccsc2[N+](=O)[O-])c(OC)c1,·,7,·,·
C/C(=N\NC(=O)CC1N=C(Cc2ccccc2)NNC1=O)c1ccc(C)cc1 (stereo unspecified),52,100*,15,-17
COc1ccc(OC)c(N(CC(=O)Nc2ccccc2)S(C)(=O)=O)c1,16,·,-22,42*
COc1ccc2c(c1)CCc1c(C(=O)N3CC4(C)CC3CC(C)(C)C4)noc1-2 (stereo unspecified),8,17,91*,-21
COc1cc(NC(=S)NC(C)=O)ccc1NC(=O)C(C)C,95*,·,68,12
Cc1ncc([N+](=O)[O-])n1CC(=O)Nc1ccc2c(c1)OCO2,·,0,·,·
O=C1C(=O)c2ccc(-c3ccccc3)cc2-c2ccccc21,22,-28,64*,-21
CCNC(=O)CCn1nc(-c2ccc(Cl)cc2)c2ccccc2c1=O,96*,·,84*,-30
O=C(O)c1ccc(-c2ccc(Cl)cc2Cl)o1,0,61*,-18,-15
COc1ccc(C(C#N)N2CCCCCC2)cc1OC (stereo unspecified),-19,17,-2,9
CC(=O)N1CCC2(CC1)C(C#N)=C(N)Oc1c2sc2nc(C)cc(C)c12,·,-40,·,·
SMILES,HUVEC tox TNFa,E-sel TNF inh,VCAM1 TNFa inh,cytoskel mod
O=C(NCCNC1CCC(c2ccccc2)CC1)c1cccs1 (stereo unspecified),·,-14,·,·
CCn1c(SCC(=O)NCC2CCCO2)nc2c(c1=O)SC(C)C2 (stereo unspecified),·,92*,·,·
O=C1CC(C(=O)Nc2cccc(F)c2)n2ncnc2N1 (stereo unspecified),·,1,·,·
CCCc1[nH]nc2c1C(c1cccnc1)C(C#N)=C(N)O2 (stereo unspecified),82*,·,87*,-64
N#Cc1ccc(NC(=O)C2CC(c3ccc(F)cc3)=NO2)cc1 (stereo unspecified),4,93*,-6,-43
CCn1c(SCC(=O)NCC(=O)Nc2ccc(F)cc2)nnc1-c1cccs1,-4,·,-4,-23
Cc1nc2scc(-c3ccccc3)c2c(=O)n1N,0,·,2,-20
Cc1ccc(NN2C(=O)C=C(c3ccccc3)C2=O)cc1,·,23,·,·
COc1ccc(-n2c(COc3ccc(C)cc3)nnc2SCC(N)=O)cc1,-15,·,7,3
O=C(c1ccco1)N1c2ccccc2Sc2ccccc21,4,-2,0,-4
O=C(CSc1ncnc2c1oc1ccccc12)NCc1ccco1,-9,6,7,-11
Cc1ccc(C(=O)NCc2ccccc2)cc1Br,·,6,·,·
C=C(C)c1cccc(C(C)(C)NC(=O)Nc2ncccn2)c1,95*,-52,99*,74*
CCn1c(CNC(=O)c2ccccc2F)nnc1SCc1nc2ccccc2c(=O)[nH]1,·,-30,·,·
CCOC(=O)C(C)Oc1cccc2c(=O)n(CC(=O)NCc3ccc4c(c3)OCO4)ccc12 (stereo unspecified),94*,·,39,?
CCCOc1ccc(C(=O)NCC(c2cccs2)N(C)C)cc1 (stereo unspecified),·,94*,·,·
COc1ccc(N/C=C/C(=O)c2ccc(C)cc2)c([N+](=O)[O-])c1,-7,65*,-6,19
O=C(Nc1cccnc1)c1coc(=O)c2ccccc12,59,·,-7,55*
O=C(COC(=O)C1(c2ccccc2F)CCCC1)NC1CCS(=O)(=O)C1 (stereo unspecified),1,7,95*,2
COC(=O)Cn1cnc2c1c(=O)n(C)c(=O)n2C,·,100*,-8,0
COC(=O)C(NC(=O)c1ccccc1)c1ccccc1 (stereo unspecified),-6,60*,-26,-8
CC(C)C(=O)Nc1ccc(NC(=O)c2ccccc2Cl)nc1,83*,22,31,-21
CCNc1nc(CC)nc2c1oc1ccccc12,·,-33,·,·
Cc1cc(C)n2c(SCC(=O)N(CC(C)C)c3c(N)n(CC(C)C)c(=O)[nH]c3=O)nnc2n1,·,-13,·,·
O=C(Nc1ccc(F)c(F)c1)c1ccc2c(c1)OCO2,-17,·,-13,7
SMILES,HUVEC tox TNFa,E-sel TNF inh,VCAM1 TNFa inh,cytoskel mod
O=C(Cn1cncn1)NCc1cccc2ccccc12,0,64*,-5,·
Cc1cc2ccccc2c(=O)n1CC(=O)N1CCN(c2cccc(Cl)c2)CC1,·,-6,·,·
Clc1ccc(CSc2ncccn2)cc1,-4,-6,4,-3
O=C(c1ccc2snnc2c1)N1CCCCC1,-13,-4,-4,-11
Oc1ccc(-c2csc(-c3ccccc3)n2)cc1O,-3,51*,1,-28
CCN(CC)c1ccc(C2=NNC(=O)CC2C)cc1[N+](=O)[O-] (stereo unspecified),52,-39,78*,-53
COC(=O)c1cc2sccc2n1CC(=O)N1CCCc2ccccc21,-11,·,12,3
S=c1[nH]nc(-c2ccc3c(c2)OCO3)n1-c1ccccc1,·,-5,·,·
N=c1c2c(-c3ccccc3)c(-c3ccccc3)n(Cc3ccccc3)c2ncn1CCCn1ccnc1,14,-20,73*,-52
O=C(OCn1ncc(Cl)c(Cl)c1=O)c1ccc(F)cc1,4,100*,11,17
COc1ccc2c(c1)OC1(C)CC2C(C(=O)c2ccccc2OC)C(=O)N1 (stereo unspecified),·,-10,·,·
CCCCNC1=C(Br)C(=O)CC(C)(C)C1,-33,-7,25,29
CNC(=S)N/N=C(\C)c1ccc(N2CCOCC2)cc1,·,3,·,·
COc1ccc2cc(CN(CCO)C(=O)c3ccccc3F)c(=O)[nH]c2c1,1,100*,-1,-3

# Screening results deposited in PubChem BioAssay by Columbia University Molecular Screening Center.
